Measured values: PubChem BioAssay (Tox21)
Results filed as inconclusive are left out. The source made the active and inactive calls. Unless noted, calls follow the shape of the dose curve; as a rule, active = well fitted curve in the direction sought with a large enough effect in the repeat runs; inconclusive = weak or mixed curves; inactive = no such curve, though single readings can be large; an effect the other way counts as inactive or inconclusive.

Experiments:
[1] = qHTS assay to identify small molecule antagonists of the thyroid receptor (TR) signaling pathway (AID 743065); also: series mostly up to about 70 µM; nearly all actives have a fitted effect of over 55% in size
Procedure, shortened: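 GH3.TRE-Luc rat pituitary cells carrying two TR response elements driving luciferase were plated for 4 h, given compound plus 1 nM T3 (final), and incubated 23.5 h at 37 C. ONE-Glo luminescence measured reporter inhibition; CellTiter-Fluor fluorescence tracked cytotoxicity.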

[2] = tested on: thyroid hormone receptor (rat, GH3 cells); experiment: qHTS assay to identify small molecule agonists of the thyroid receptor (TR) signaling pathway (AID 743066; calls by dose curve)
[3] = molecular target: Estrogen receptor (Homo sapiens) (UniProt P03372); experiment: qHTS assay to identify small molecule antagonists of the estrogen receptor alpha (ER-alpha) signaling pathway (AID 743069; active = well fitted curve in the direction sought with a large enough effect in the signal ratio in the repeat runs, not every such curve was filed as active; the % refers to the signal ratio)
Estrogen receptor (Homo sapiens), sequence (P03372 whole entry, looked up): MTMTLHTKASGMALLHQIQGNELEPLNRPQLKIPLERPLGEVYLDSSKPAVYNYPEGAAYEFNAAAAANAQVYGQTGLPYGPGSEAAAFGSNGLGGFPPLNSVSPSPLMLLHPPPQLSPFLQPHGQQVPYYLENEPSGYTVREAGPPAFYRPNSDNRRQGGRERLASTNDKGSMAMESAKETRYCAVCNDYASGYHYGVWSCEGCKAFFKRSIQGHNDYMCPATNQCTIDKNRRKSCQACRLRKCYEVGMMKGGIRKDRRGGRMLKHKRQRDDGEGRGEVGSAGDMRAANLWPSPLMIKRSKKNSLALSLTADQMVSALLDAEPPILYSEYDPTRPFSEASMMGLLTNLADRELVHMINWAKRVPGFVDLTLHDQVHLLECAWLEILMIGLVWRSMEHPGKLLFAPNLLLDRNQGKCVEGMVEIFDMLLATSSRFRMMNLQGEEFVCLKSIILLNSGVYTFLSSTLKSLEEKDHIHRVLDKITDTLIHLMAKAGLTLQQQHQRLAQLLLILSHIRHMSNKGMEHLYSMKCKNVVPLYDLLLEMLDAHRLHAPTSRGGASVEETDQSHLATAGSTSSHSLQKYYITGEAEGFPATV
Procedure, shortened: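 HEK293 cells stably carrying an ER-alpha-UAS-bla beta-lactamase reporter were pre-cultured overnight in 2% charcoal-stripped FBS medium. Test compounds in DMSO were added together with 17beta-estradiol for 18 hr at 37C. Read-out was fluorescence after 2 hr with LiveBLAzer B/G FRET substrate at room temperature.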

[4] = qHTS assay to identify small molecule antagonists of the estrogen receptor alpha (ER-alpha) signaling pathway - cell viability counter screen (AID 743074; calls by dose curve; also: nearly all actives have a fitted effect of over 45% in size)
[5] = molecular target: Estrogen receptor (Homo sapiens) (UniProt P03372); experiment: qHTS assay to identify small molecule agonists of the estrogen receptor alpha (ER-alpha) signaling pathway (AID 743075; calls by dose curve)
[6] = molecular target: Estrogen receptor (Homo sapiens) (UniProt P03372); experiment: qHTS assay to identify small molecule agonists of the estrogen receptor alpha (ER-alpha) signaling pathway using the BG1 cell line (AID 743079); also: nearly all actives have a fitted effect of over 20% in size
[7] = qHTS assay to identify small molecule antagonists of the estrogen receptor alpha (ER-alpha) signaling pathway using the BG1 cell line (AID 743080; calls by dose curve;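 also: BG1 cells stimulated with 17beta-estradiol alongside compound; series mostly up to about 70 µM; nearly all actives have a fitted effect of over 25% in size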)
Procedure, shortened: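 BG1Luc4E2, endogenous ER-alpha, 4xERE-luc; 5 d charcoal-stripped FBS, phenol red free; 24 h plating; cpd + 17beta-estradiol 21.5 h, 37 C/5% CO2; CellTiter-Fluor viability 30 min, then ONE-Glo luciferase 30 min RT.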

[8] = qHTS assay to identify small molecule antagonists of the estrogen receptor alpha (ER-alpha) signaling pathway using the BG1 cell line - cell viability counter screen (AID 743081);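 also: compound given together with 17beta-estradiol as the ER stimulus; series mostly up to about 70 µM; nearly all actives have a fitted effect of over 45% in size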
Aromatase (Homo sapiens) = Aromatase (Homo sapiens) (UniProt P11511); experiment: qHTS assay to identify aromatase inhibitors (AID 743083); also: series mostly up to about 70 µM; nearly all actives have a fitted effect of over 55% in size
Aromatase (Homo sapiens), sequence (P11511 whole entry, looked up): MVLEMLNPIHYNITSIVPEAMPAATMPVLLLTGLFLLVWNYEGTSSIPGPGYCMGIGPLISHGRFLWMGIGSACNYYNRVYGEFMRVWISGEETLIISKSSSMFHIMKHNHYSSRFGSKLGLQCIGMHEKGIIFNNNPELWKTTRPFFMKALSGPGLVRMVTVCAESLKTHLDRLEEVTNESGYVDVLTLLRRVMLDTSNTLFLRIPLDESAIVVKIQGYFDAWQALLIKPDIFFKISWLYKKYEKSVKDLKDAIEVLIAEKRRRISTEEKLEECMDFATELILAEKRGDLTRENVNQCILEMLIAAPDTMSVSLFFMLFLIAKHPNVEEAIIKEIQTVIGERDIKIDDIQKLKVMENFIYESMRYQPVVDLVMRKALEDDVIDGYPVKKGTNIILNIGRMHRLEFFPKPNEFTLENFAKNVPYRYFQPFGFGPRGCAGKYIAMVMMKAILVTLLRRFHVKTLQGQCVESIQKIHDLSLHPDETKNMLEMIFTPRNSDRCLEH

[9] = qHTS assay to identify aromatase inhibitors - cell viability counter screen (AID 743084);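 also: cells stimulated with testosterone during compound exposure; nearly all actives have a fitted effect of over 55% in size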
[10] = molecular target: Aryl hydrocarbon receptor (Homo sapiens) (UniProt P35869); experiment: qHTS assay to identify small molecule that activate the aryl hydrocarbon receptor (AhR) signaling pathway (AID 743085);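 also: HG2L7.5c1 human HepG2 liver cells with stably integrated DRE-driven firefly reporter; series mostly up to about 70 µM; nearly all actives have a fitted effect of over 15% in size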
Aryl hydrocarbon receptor (Homo sapiens), sequence (P35869 whole entry, looked up): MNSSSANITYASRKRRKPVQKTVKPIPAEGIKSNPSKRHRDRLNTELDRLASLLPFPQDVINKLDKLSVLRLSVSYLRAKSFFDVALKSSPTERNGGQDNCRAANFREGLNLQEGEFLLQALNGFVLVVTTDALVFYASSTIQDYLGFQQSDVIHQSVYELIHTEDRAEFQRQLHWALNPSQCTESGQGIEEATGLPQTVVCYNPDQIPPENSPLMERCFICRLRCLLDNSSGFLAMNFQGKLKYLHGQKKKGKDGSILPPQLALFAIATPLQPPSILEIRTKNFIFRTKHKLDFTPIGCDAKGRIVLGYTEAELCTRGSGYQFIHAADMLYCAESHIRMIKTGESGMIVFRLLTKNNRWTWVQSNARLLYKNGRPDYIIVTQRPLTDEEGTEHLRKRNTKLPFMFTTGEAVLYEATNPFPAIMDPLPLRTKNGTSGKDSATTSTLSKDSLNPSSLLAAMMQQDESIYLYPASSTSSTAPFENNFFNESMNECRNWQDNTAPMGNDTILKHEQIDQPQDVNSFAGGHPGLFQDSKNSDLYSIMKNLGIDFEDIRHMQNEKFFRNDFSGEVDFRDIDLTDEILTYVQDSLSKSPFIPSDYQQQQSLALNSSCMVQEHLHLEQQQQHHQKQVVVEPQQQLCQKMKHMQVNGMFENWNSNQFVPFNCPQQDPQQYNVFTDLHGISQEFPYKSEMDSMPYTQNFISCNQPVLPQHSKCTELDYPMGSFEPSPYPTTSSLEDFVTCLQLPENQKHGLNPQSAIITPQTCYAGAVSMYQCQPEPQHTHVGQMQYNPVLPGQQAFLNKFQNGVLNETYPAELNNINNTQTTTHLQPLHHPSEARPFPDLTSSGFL
Procedure, shortened: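 Compounds were tested in HepG2 hepatocellular carcinoma cells harbouring a stably integrated luciferase gene under control of 20 DREs. Increased reporter signal after 24 h treatment at 37C was taken as AhR activation.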

[11] = qHTS assay to identify small molecule that activate the aryl hydrocarbon receptor (AhR) signaling pathway - cell viability counter screen (AID 743086);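 also: HepG2 liver cells carrying the AhR DRE luciferase reporter; series mostly up to about 70 µM; nearly all actives have a fitted effect of over 45% in size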
Procedure, shortened: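 HepG2-AhR-luc (HG2L7.5c1) cells, 4000/well, were preincubated 5 h at 37C, exposed to compound in qHTS format for 24 hr at 37C, then given CellTiter-Fluor for 30 min; viability was read as fluorescence in the reporter wells.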

[12] = molecular target: Peroxisome proliferator-activated receptor gamma (Homo sapiens) (UniProt P37231); experiment: qHTS assay to identify small molecule agonists of the peroxisome proliferator-activated receptor gamma (PPARg) signaling pathway (AID 743094; active = well fitted activation curve with a large enough effect in the signal ratio in the repeat runs, not every such curve was filed as active; the % refers to the signal ratio)
Peroxisome proliferator-activated receptor gamma (Homo sapiens), sequence (P37231 whole entry, looked up): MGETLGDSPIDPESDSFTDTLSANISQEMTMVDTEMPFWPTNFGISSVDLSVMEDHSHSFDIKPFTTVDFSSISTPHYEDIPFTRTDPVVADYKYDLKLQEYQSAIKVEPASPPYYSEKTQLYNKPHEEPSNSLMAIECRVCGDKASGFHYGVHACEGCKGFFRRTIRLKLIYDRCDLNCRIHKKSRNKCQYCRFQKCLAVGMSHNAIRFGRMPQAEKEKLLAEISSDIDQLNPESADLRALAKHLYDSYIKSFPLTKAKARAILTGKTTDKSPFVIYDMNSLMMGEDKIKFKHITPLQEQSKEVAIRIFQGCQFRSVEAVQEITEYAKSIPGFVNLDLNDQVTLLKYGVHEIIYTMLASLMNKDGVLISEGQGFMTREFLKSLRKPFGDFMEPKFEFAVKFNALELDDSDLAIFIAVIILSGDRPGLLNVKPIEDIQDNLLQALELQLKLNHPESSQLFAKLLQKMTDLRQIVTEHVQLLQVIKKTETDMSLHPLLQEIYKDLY
Procedure, shortened: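 GeneBLAzer PPARg UAS-bla HEK293H cells carrying a stably integrated beta-lactamase reporter were pre-incubated 5 h at 37C, then exposed to compounds in DMSO for 17 h at 37C; LiveBLAzer B/G FRET substrate was added for 1 h at room temperature and fluorescence read.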

[13] = molecular target: Peroxisome proliferator-activated receptor gamma (Homo sapiens) (UniProt P37231); experiment: qHTS assay to identify small molecule antagonists of the peroxisome proliferator-activated receptor gamma (PPARg) signaling pathway (AID 743191; calls by dose curve; also: series mostly up to about 63 µM; nearly all actives have a fitted effect of over 30% in size)
Procedure, shortened: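 GeneBLAzer PPARg UAS-bla HEK293H cells carrying a UAS-driven beta-lactamase reporter were plated at 3000 cells/well, preincubated 5 h at 37C, then given compound for 17 h at 37C; LiveBLAzer B/G FRET substrate was read after 1 h at room temperature.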

[14] = qHTS assay to identify small molecule antagonists of the peroxisome proliferator-activated receptor gamma (PPARg) signaling pathway - cell viability counter screen (AID 743194); also: nearly all actives have a fitted effect of over 55% in size
Procedure, shortened: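 PPARg-UAS-bla HEK293H cells were plated, rested 5 h at 37 C, then treated with compounds plus rosiglitazone (50 nM final) for 17 h at 37 C; viability was then read by CellTiter-Glo luminescence after 30 min at room temperature.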

[15] = qHTS assay for small molecule agonists of the antioxidant response element (ARE) signaling pathway (AID 743202; active = well fitted activation curve with a large enough effect in the signal ratio in the repeat runs, not every such curve was filed as active; the % refers to the signal ratio)
Procedure, shortened: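 Read-out: LiveBLAzer B/G FRET substrate fluorescence after 2 h at room temperature, following 16 h compound treatment at 37 C of HepG2 cells carrying an ARE-driven beta-lactamase reporter.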

[16] = qHTS assay for small molecule agonists of the antioxidant response element (ARE) signaling pathway - cell viability counter screen (AID 743203; calls by dose curve; also: nearly all actives have a fitted effect of over 55% in size)
Procedure, shortened: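 CellSensor ARE-bla HepG2 cells, 2,000 per well, rested 5 hrs at 37C/5% CO2, then exposed to compound in DMSO for 16 hrs; viability read as CellTiter-Glo luminescence after 30 min at room temperature, in the reporter wells.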

[17] = qHTS assay for small molecule activators of the heat shock response signaling pathway - cell viability counter screen (AID 743209); also: nearly all actives have a fitted effect of over 50% in size
Procedure, shortened: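 CellSensor HSE-bla HeLa cells, plated overnight at 37 C/5% CO2, were exposed to compounds in DMSO for 5 h at 37 C. Viability was then read in the same wells by CellTiter-Glo luminescence after 30 min at room temperature.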

[18] = qHTS assay for small molecule activators of the heat shock response signaling pathway (AID 743210; active = well fitted activation curve with a large enough effect in the signal ratio in the repeat runs, with a control signal flat, not every such curve was filed as active; the % refers to the signal ratio; also: series mostly up to about 63 µM)
Procedure, shortened: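 HSE-bla HeLa cells (beta-lactamase reporter under heat shock response elements) were exposed to compounds for 5 h at 37 C, then loaded with LiveBLAzer B/G FRET substrate for 2.5 h at room temperature before fluorescence reading.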

[19] = qHTS assay to identify small molecule antagonists of the thyroid receptor (TR) signaling pathway - cell viability counter screen (AID 743064); also: nearly all actives have a fitted effect of over 50% in size
Procedure, shortened: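 Rat GH3 pituitary tumor cells stably expressing two TR response elements driving luciferase were plated, rested 4 h, then dosed with library compounds and T3 (1 nM final). After 23.5 h at 37 °C, CellTiter-Fluor was added for 30 min and fluorescence recorded.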

Measured: Potency

Cc1ccc([N+](=O)[O-])cc1S(=O)(=O)O
not listed: [19]
inactive: all other assays above

CC(=O)c1ccc(O)cc1
not listed: [3]
inactive: all other assays above

CN1C(=O)CC[C@H]1c1cccnc1
not listed: [1] | [2] | [3] | [5] | [6] | [7] | [14]
inactive: all other assays above

CCCCCCC=O
not listed: [15] | [19]
inactive: all other assays above

NCCNCCN
not listed: [3] | [5] | [6] | [7] | [14]
inactive: all other assays above

CCCCCCCCCCCCCCCCO
not listed: [15] | [19]
inactive: all other assays above

Cc1ccc(S(=O)(=O)N=C=O)cc1
not listed: [19]
inactive: all other assays above

COc1ccc(OC)cc1
not listed: [1] | [2] | [4] | [15]
inactive: all other assays above

OCc1cccc(Oc2ccccc2)c1
not listed: [3] | [5] | [6] | [7] | [13] | [14] | [15] | [19]
inactive: all other assays above

CC(=O)OC1CC(C)OC(C)O1 (configuration not stated)
not listed: [3] | [5] | [6] | [7] | [14] | [18] | [19]
inactive: all other assays above
